SARS PLpro yeast: SARS-CoV PLP inhibition in yeast. S. cerevisiae expressing SARS-CoV PLpro, growth rescue. Potency, µM (doses to about 32.9 µM), inactives show top-dose activity, positive = growth rescue, usual class: activators. hit rate 0.19% among 330,000; also: potency is read from the fitted curve at half-maximal effect; 0% is about no effect; nearly all actives have a fitted effect of over 55% in size
Cycloheximide cs: counter-screen hit for Shiga toxin inhibitors, cycloheximide | cell reporter, cycloheximide protein synthesis inhibition counterscreen | hit rate 12% among 300,000 | max response, %; in the data active = max response mostly above about 13%, no sharp cut-off; inactive = mostly below about 14%; also: read at 38.3 µM for the half of the compounds with a filed dose; 0% is about no effect
NS1 function inh: inhibitors of influenza NS1 protein function. Potency, µM (highest dose often 46.1 µM), inactives show top-dose activity, positive = more growth. hit rate 0.4% among 270,000; also: potency is read from the fitted curve at half-maximal effect; actives are rising curves; nearly all actives have a fitted effect of over 50% in size
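OD600 was taken as the measure of yeast growth restored by compound in an NS1-expressing S. cerevisiae strain. Cells had been washed out of glucose medium and diluted 1:100 into galactose -URA medium, pH 6.0.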
Shiga toxin inh: Shiga toxin inhibition; Vero cells, Shiga toxin protein synthesis inhibition reporter; inhibition, % at 38.7 µM; hit rate 9.2% among 290,000; in the data active = inhibition mostly above about 28%, no sharp cut-off; inactive = mostly below about 43%; also: 0% is about no effect
* hit, by the source's call; ? = inconclusive; / = no result shown. An excerpt weighted towards active compounds, which were near 12% of everything screened. Unless noted, calls follow the shape of the full dose curve.

SMILES	SARS PLpro yeast	Cycloheximide cs	NS1 function inh	Shiga toxin inh
O=C(COc1ccc(F)cc1)Nc1nc2c(s1)CCCC2	-2%	38*	-2%	70
CC(NC(=O)COC(=O)c1cccs1)c1ccccc1 (configuration not stated)	4%	12*	-4%	31
Cc1cccnc1NC(=O)Nc1cccc(Cl)c1	0%	13	-6%	60*
O=C1CCCN=C(Nc2ccc(F)c(Cl)c2)S1	-1%	12	-7%	54*
O=C(NCc1ccc(-c2nc3ccccc3s2)cc1)c1cc2ccccc2o1	14%	20*	10%	48*
N#CC1=C(N)NC(SCc2ccccc2)=C(C#N)C12CCCC2	?	-5	8%	-11
COCCCn1c(-c2ccsc2)nc2c1c(=O)[nH]c(=O)n2Cc1ccccc1	3%	0	5%	15
Cc1ccc(-c2nc3ncccn3c2Nc2ccccc2C)o1	0%	15	/	-4
COC1(C)CC2C(CC1OC(=O)c1cc([N+](=O)[O-])cc([N+](=O)[O-])c1)C2(C)C (configuration not stated)	-82%	-2	-24%	-8
CC(C)OCCCNC(=O)C1CCC(CNS(=O)(=O)c2ccccc2)CC1 (configuration not stated)	8%	-3	-16%	13
O=S(=O)(c1ccc2c(c1)OCCO2)C1CCN(S(=O)(=O)c2c(F)cccc2F)CC1	/	5	/	24
CN(C)C(=O)c1cc(C(=O)c2ccc(Cl)cc2Cl)c[nH]1	-1%	51*	-3%	99*
Cc1cccc(C)c1N1C(=O)CCC(C)(C)C1=O	0%	-1	4%	-6
Fc1ccccc1Nc1nc2c(s1)CCc1ccccc1-2	-15%	73*	-5%	85*
CC(C)c1ccccc1OCCNC(=S)NC(=O)c1cccnc1	11%	1	4%	-10
CS(=O)(=O)c1ncc(Cl)c(C(=O)Nc2ccc(N3CCOCC3)cc2)n1	26%	60*	-14%	67*
N/C(=N\OC(=O)c1cccs1)c1cccnc1	-4%	40*	6%	43*
O=C(Nc1nsc(-c2ccccc2)n1)c1ccc(F)cc1	-4%	32*	/	74*
O=C(CNC(=S)N(Cc1ccccc1)Cc1ccccc1F)NCCc1ccc(Cl)cc1	-5%	3	/	0
Cc1ccc(S(=O)(=O)N(C)c2ccc(C(=O)Nc3ccccc3C(=O)N3CCOCC3)cc2)cc1	1%	6	11%	-15
Cc1ccccc1CC1(CO)CCCN(C(=O)CCN2CCCO2)C1 (configuration not stated)	-4%	17*	8%	36*
OC(CNCCCCNCC(O)C(F)(F)F)C(F)(F)F (configuration not stated)	0%	-2	5%	-14
COCCCN(C(=O)c1ccccc1)c1nc(-c2ccc(OC)cc2)cs1	7%	1	-28%	-3
CCCCn1c(N)c(N(CCOC)C(=O)CCNC(=O)c2ccc(Cl)cc2)c(=O)[nH]c1=O	0%	/	/	/
NC(=O)c1nn(-c2ccccc2)nc1N	-1%	18*	0%	16
SMILES	SARS PLpro yeast	Cycloheximide cs	NS1 function inh	Shiga toxin inh
CCCc1ccc(C(=O)NNc2ccccc2F)cc1	-2%	20*	-55%	77*
CCOC(=O)N1CCN(S(=O)(=O)c2ccc(C(=O)Nc3ccc4c(c3)C(=O)NC4=O)cc2)CC1	17%	-4	11%	16
O=C(O)COc1ccccc1/C=N/Nc1ccc(S(=O)(=O)N2CCOCC2)cc1[N+](=O)[O-]	0%	1	/	-6
CCC(CC)C(=O)OCC(=O)Nc1cccc([N+](=O)[O-])c1	0%	15*	-4%	37*
COc1ccc(C(=O)NNC(=O)c2cccs2)cc1S(=O)(=O)N1CCOCC1	-4%	/	/	/
CN(C)CCNc1cnn(-c2ccccc2)c(=O)c1Cl	1%	17*	-1%	55
COc1ccc(/C=N/NC(=S)Nc2ccccc2[N+](=O)[O-])cc1O	?	60*	-17%	62*
O=C(CNC(=O)c1cccc(Cl)c1)N/N=C/C=C/c1ccccc1	2%	6	0%	10
Cc1nc(NC(=O)/C=C/c2ccccc2)sc1C(=O)N(C)C	-12%	40*	-18%	80*
O=C(Nc1ccc(S(=O)(=O)Nc2cnc3ccccc3n2)cc1)c1ccc(Cl)c([N+](=O)[O-])c1	16%	1	4%	-4
CC(C(=O)Nc1ccccc1C#N)N1C(=O)NC2(CCCCCC2)C1=O (configuration not stated)	-2%	/	/	/
Cc1ccc(CC(=O)Nc2cccc(C)n2)cc1	0%	33*	-10%	69*
c1coc(CNc2nc3ccccc3s2)c1	2%	51*	1%	80*
Cc1ccc(/C=C2/CCc3c([nH]c4ccccc34)C2=O)cc1	2%	29*	3%	52*
CCCn1c(=O)c(C(=O)NCc2ccc3c(c2)OCO3)c(O)c2ccccc21	2%	-2	24%	-7
O=C(COc1ccc(Br)cc1Cl)Nn1cnnc1	2%	-6	/	-4
O=C(Nc1ccon1)c1cccc(S(=O)(=O)N2CCCCC2)c1	0%	7	-3%	-12
CCCCCc1nc2ccccc2c(=O)n1N	-7%	22*	0%	-13
Cc1c(Cl)cccc1Nc1ncccc1C(=O)OCC(O)CO (configuration not stated)	3%	-4	4%	15
CC(=O)Oc1ccccc1/C=C/c1ccc2ccccc2[n+]1C	-5%	43*	-17%	107*
COC(=O)c1ccccc1NCC(=O)c1ccc(OC)cc1	-61%	12	-18%	34
COc1ccc(C(=O)COc2ccccc2C#N)cc1	-5%	28*	-34%	60*
O=C(CN1C(=O)NC2(CCCC2)C1=O)N1CCN(S(=O)(=O)c2ccccc2Br)CC1	-2%	-3	1%	-10
COc1cccc(NC(=O)N2CCCC2C(=O)NC2CCCC2)c1 (configuration not stated)	-1%	-6	0%	-16
Cc1cc(Cl)ccc1NC(=O)CN1CCN(C(=O)c2ccco2)CC1	7%	-2	3%	-8
SMILES	SARS PLpro yeast	Cycloheximide cs	NS1 function inh	Shiga toxin inh
c1cncc(-c2csc(-c3cccnc3)n2)c1	1%	9	-2%	27
Cc1cc(NC(=O)c2cccc(S(=O)(=O)N3CCCCC3)c2)no1	1%	9.3*	9%	11
Brc1ccccc1-n1nnc(-c2nccs2)n1	-3%	49*	-11%	77*
CC(=O)NCCN1C(=O)S/C(=C\c2cccs2)C1=O	0%	14	2%	10
CN(C(=O)Cn1nnc(-c2cccnc2)n1)C1CCCCC1	1%	2	-8%	-5
COc1ccc(CN2CC(=O)N(c3ccc(C)c(C)c3)C2=S)cc1OC	-6%	7	/	23
O=C(Nc1nc(COc2ccccc2)cs1)c1ccccc1F	-3%	24	2%	14*
O=C(O)CSCC(=O)N1CCCN(c2nc3ccc(Cl)cc3s2)CC1	0%	-3	4%	21

Bioassay records (PubChem)
